# From PubChem BioAssay (NCATS)
# Several values for one entry are separate records, joined by “and”; a condition that tells them apart may be missing. Equal entries are not always repeated. Results filed as inconclusive are left out. Activity calls are given as the source filed them. Calls come from the whole dose curve; as a rule, active = well fitted cell-killing curve with a large enough effect; inconclusive = small, poorly fitted or top-dose-only effect; inactive = flat fitted curve, though single readings scatter.
# Test: Cell Viability - SH-SY5Y (AID 544); note: nearly all actives have a fitted effect of over 55% in size;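 for viability change, negative = cytotoxic: 0% = DMSO alone and -100% = 100 µM tamoxifen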
# Details: SH-SY5Y neuroblastoma cell viability; viability change, negative = cytotoxic: at 92.2 µM (top of the series)
# Excerpt: NIH Chemical Genomics Center [NCGC]
# NIH Molecular Libraries Screening Centers Network [MLSCN]
# National Institutes of Environmental Health Sciences [NIEHS]
# National Toxicology Program [NTP]
# We have developed a 1536-well cell-based assay for quantitative high throughput screening (qHTS) against a number of cell lines to determine in vitro cytotoxicity of small molecules. This particular assay uses the SH-SY5Y cell line which is derived from human neuroblastoma.
# NCGC Assay Protocol Summary:
# The CellTiter-Glo luminescent cell viability assay (Promega) is a homogeneous method to measure the number of viable cells in culture. The end point readout of this assay is based on quantitation of intracellular ATP, an indicator of metabolic activity, using the luciferase reaction. Luciferase catalyzes the oxidation of beetle Luciferin to oxyluciferin and light in the presence of ATP. The luminescent signal is proportional to amount of ATP present.
# Using the CellTiter-Glo luminescent cell viability assay, the amount of cellular ATP was measured in the SH-SY5Y cell line with complete culture medium following compound treatment for 40 hours. The assay was performed in opaque white Kalypsys 1536-well plates. In the screen, tamoxifen and doxorubicin were used as positive controls. Library compounds were measured for their ability to cause acute toxicity in the cell line, as reflected by a decrease in intracellular ATP levels, in a concentration-dependent manner. […] AC50 values were determined from concentration-response data modeled with the standard Hill equation.
# qHTS protocol for CellTiter Glo SH-SY5Y cellular assay
# [Step] [Parameter] [Value] [Description]
# 1. Reagent; 5 uL; 1500 SH-SY5Y cells/well
# 2. Time; 5 hr; 37 °C incubation
# 4. Controls; 23 nL; Tamoxifen 0.34 uM to 100 uM & Doxorubicin 0.02 nM to 100 uM
# 5. Time; 40 hr; 37 °C incubation
# 6. Reagent; 5 uL; CellTiter Glo reagent
# 7. Time; 20 min; Room Temperature
# 8. Detection; Luminescence; Viewlux plate reader
# Keywords: cell viability, cytotoxicity, SH-SY5Y cell line, luminescence, NTPHTS, NTPHTS_NCGC, NIEHS, EPA, DSSTox, MLSMR, MLSCN, NIH Roadmap, qHTS, NCGC
# Potency is the fitted concentration of half-maximal effect.
SMILES,"viability change, negative = cytotoxic",Potency
Clc1ccc2ccccc2c1,4.41% (inactive),
ClCBr,-8.86% (inactive),
CC(C)(OO)c1ccccc1,-82.7% (active),
COc1ccc(C=O)cc1OC,-13.3% (inactive),
C=CC(=C)C,-2.66% (inactive),
C[C@]12CC[C@H]3[C@@H](CCC4=CC(=O)CC[C@@]43C)[C@@H]1CC[C@@H]2O,-16.8% (inactive),
CCCCOCCOP(=O)(OCCOCCCC)OCCOCCCC,4.19% (inactive),
Cc1ccccc1N,-12% (inactive),
COP(=S)(OC)Oc1ccc([N+](=O)[O-])cc1,-10.1% (inactive),
ClC1=C(Cl)C2(Cl)C3C(Cl)C=CC3C1(Cl)C2(Cl)Cl (stereo not given),-18.8% (inactive),
C=CCc1ccc2c(c1)OCO2,7.19% (inactive),
COc1ccc(N)cc1,,inactive
NC(=S)Nc1ccccc1,,inactive
Clc1cccc(C(Cl)(Cl)Cl)n1,-10.7% (inactive),
C=CCc1ccc(OC)cc1,-3.3% (inactive),
N#CCCCl,,inactive
C/C=C/c1ccc2c(c1)OCO2,2.2% (inactive),
CCCOC(=O)c1ccccc1C(=O)OCCC,-13% (inactive),
ClC(Cl)=C(Cl)C(Cl)=C(Cl)Cl,-5.47% (inactive),
CCNc1nc(Cl)nc(NC(C)C)n1,11.4% (inactive),

SMILES,"viability change, negative = cytotoxic",Potency
Cc1ccc2ccccc2c1,-11.8% (inactive),
CCN(CC)c1ccccc1,-7.36% (inactive),
C[C@H]1CCCC(=O)CCC/C=C/c2cc(O)cc(O)c2C(=O)O1,,12.6 µM (active) and 31.6 µM (active)
CC(=O)[O-].CC(=O)[O-].O.O.O.[Pb+2],,inactive
CCOc1ccc(N)cc1,-13.2% (inactive),
CC(C)(C)OO,,inactive
c1ccc(OP(Oc2ccccc2)Oc2ccccc2)cc1,-1.04% (inactive),
[O-][Br+2]([O-])O,,inactive
CCC[CH2][Sn]([Cl])([Cl])[Cl],-11.6% (inactive),
ClC1=C(Cl)C2(Cl)C3C4C=CC(C4)C3C1(Cl)C2(Cl)Cl (stereo not given),-19.9% (inactive),
O=C(Cl)/C=C/C(=O)Cl,-10.3% (inactive),
Brc1ccccc1,-11.2% (inactive),
Cc1ccc([N+](=O)[O-])cc1C,-7.81% (inactive),
ClC(Cl)=C(c1ccc(Cl)cc1)c1ccc(Cl)cc1,,inactive
O=NN(c1ccccc1)c1ccccc1,1.41% (inactive),
Clc1nc(Cl)nc(Nc2ccccc2Cl)n1,-6.73% (inactive),
CCOP(=S)(OCC)Oc1ccc([N+](=O)[O-])cc1,,inactive
Nc1c(Cl)c(Cl)nc(C(=O)O)c1Cl,-2.59% (inactive),
C=CC(=O)OCC,-2.89% (inactive),
CN=C=S,1.4% (inactive),
